# According to PubChem BioAssay (Tox21):
# “And” between values parts separate entries of the source, which are not always exact repeats. Equal values may be shown once. Records with an inconclusive call do not appear. Where a structure was tested more than once in an assay, its records may differ in their call. The source made the active and inactive calls. The call rests on the fitted dose curve; in most records, active means well fitted inhibition curve with a large enough effect in the repeat runs; inconclusive means weak or mixed curves, or effect the other way; inactive means no such curve, though single readings can be large or run the other way.
# Target: Nuclear receptor ROR-gamma (Homo sapiens) (UniProt P51449)
# Assay: qHTS assay to identify small molecule antagonists of the retinoid-related orphan receptor gamma (ROR-gamma) signaling pathway (AID 1159521; further: nearly all actives have a fitted effect of over 50% in size;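 on activity change, negative = inhibition: CHO cells with doxycycline inducible ROR-gamma driving an RORE luciferase reporter; top concentration of the series differs between compounds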)
# Conditions: Tet-on RORgamma CHO cells, RORE-luciferase, 16 h; series mostly up to 92.4 µM; activity change, negative = inhibition: at the top concentration
# Method in brief: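 Decreased RORE-driven luciferase luminescence indicates antagonism. Tet-on RORγ CHO cells received compound, then 1 uM final doxycycline 2 h later; signal read after 16 h incubation.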
# On the % scale 0 is the no-effect control and ±100 the full control effect; potency means the concentration at half of the fitted maximal effect.
Structure (SMILES),Potency,"activity change, negative = inhibition"
CC(C)(C)CC(C)(C)c1ccc(O)cc1,54.5 µM (active) and inactive,–
CNC(=O)Oc1cccc(N=CN(C)C)c1,–,-26.8% (inactive)
c1ccc2sc(SNC3CCCCC3)nc2c1,inactive,–
O=C(N[C@H]1CN2CCC1CC2)c1ccc2c(c1)OCCO2,–,5.17% (inactive)
C=CCOC(=O)C(C)(C)OC(=O)c1cc(-n2c(=O)cc(C(F)(F)F)n(C)c2=O)ccc1Cl,–,-7.99% (inactive)
C=CCc1ccc(OC(=O)Cc2ccccc2)c(OC)c1,–,2.98% (inactive)
O=[N+]([O-])O[C@H]1CO[C@H]2[C@@H]1OC[C@H]2O[N+](=O)[O-],–,29.8% [at 42.5 µM] (inactive)
C[C@H]1[C@@H]2Cc3ccc(O)cc3[C@@]1(C)CCN2C,–,-4.39% [at 240 µM] (inactive)
Cc1cnc(C2=NC(C)(C(C)C)C(=O)N2)c(C(=O)O)c1 (stereo not drawn),–,14.4% (inactive)
Cc1ncc(C[n+]2csc(CCO)c2C)c(N)n1,–,-3.67% (inactive)
COc1cc(CC(C)N)c(OC)cc1Br (stereo not drawn),–,-12% (inactive)
C[Si](Cn1cncn1)(c1ccc(F)cc1)c1ccc(F)cc1,31.6 µM (active) and 43.3 µM (active),–
Cc1nc2ccccc2c(=O)n1-c1ccccc1Cl,–,-8.19% (inactive)
CN(C)C(=O)Nc1cccc(OC(=O)NC(C)(C)C)c1,–,2.13% (inactive)
CN(C)c1ccc(N=O)cc1,4.34 µM (active) and 9.69 µM (active),–
NP(N)(=O)NC(=O)c1ccc(F)cc1,–,12.7% [at 42.5 µM] (inactive)
C[C@@H]1C[C@@H]([C@H](O)CC2CC(=O)NC(=O)C2)C(=O)[C@@H](C)C1,383 nM (active) and 137 nM (active) and 237 nM (active),–
COC1=CC(=O)O[C@@H](/C=C/c2ccc3c(c2)OCO3)C1,–,-19.8% (inactive)
CCN(C(C)=O)c1cccc(-c2ccnc3c(C#N)cnn23)c1,–,-1.41% [at 42.5 µM] (inactive)

Structure (SMILES),Potency,"activity change, negative = inhibition"
CCOC(=O)c1cn2nc(OP(=S)(OCC)OCC)cc2nc1C,–,-21.9% (inactive)
O=C(O)CCCOc1ccc(Cl)cc1Cl,inactive,–
COc1ccc(C(=O)c2c(C)n(CCN3CCOCC3)c3ccccc23)cc1,–,-10.5% [at 42.5 µM] (inactive)
O=C(N/N=C/c1ccc([N+](=O)[O-])o1)c1cc([N+](=O)[O-])cc([N+](=O)[O-])c1O,–,36% [at 42.5 µM] (inactive)
Oc1cccc(Cl)c1,–,3.2% (inactive)
Cc1ccccc1,–,-22% (inactive)
O=C(NC(=O)c1cc(F)c(F)cc1Cl)Nc1cc(F)ccc1N1CCC(C(=O)O)CC1,–,-2.77% [at 42.5 µM] (inactive)
O=C(Cc1ccccc1)c1ccccc1,–,36% (inactive)
CCOP(=S)(S)OCC,–,-24.1% (inactive)
C[C@]12C=CC3=C4CCC(=O)C=C4CC[C@H]3[C@@H]1CC[C@@H]2O,–,-22.4% (inactive)
CCCC[N+](CCCC)(CCCC)CCCC,–,-1.9% (inactive)
CCCCC(CC)CO[N+](=O)[O-] (stereo not drawn),–,8.78% (inactive)
O=C(O)c1cc(Cl)ccc1Cl,–,30.2% (inactive)
Nc1ccccc1C(=O)OCCc1ccccc1,inactive,–
CCCSP(=S)(OCC)Oc1ccc(SC)cc1 (stereo not drawn),–,4.79% (inactive)
CC(Oc1cccc(Cl)c1)C(=O)O (stereo not drawn),–,9.7% (inactive)
Nc1c(Br)cc(Br)c2c1C(=O)c1ccccc1C2=O,–,13.2% [at 19 µM] (inactive)
C=CC(=O)NC(C)(C)CC(C)=O,–,16.6% (inactive)
CCCBr,–,20.9% (inactive)
